# The entries come from a sample that favours hits as a whole.
# Pf Dd2 inh – blocks in vitro growth of P. falciparum Dd2 | Potency, µM (titrated, usually from 28.9 µM), inactives show at the top dose activity, negative = inhibition, hits mostly inhibitors | P. falciparum Dd2 growth, SYBR Green, 72 h | 4.3% of 120,000 active; active means well fitted inhibition curve with a large enough effect;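 further: plate controls were DMSO vehicle for no effect and reference drug for full effect; nearly all actives have a fitted effect of over 65% in size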
#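 Infected erythrocytes (Dd2, 0.3% parasitemia, 2.5% hematocrit final) are added to compound in RPMI-1640/Albumax II medium, grown 72 h at 37C in low oxygen, then lysed with saponin/Triton-X containing SYBR Green and read by fluorescence.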
# * hit, by the source's call; i = inactive; [ ] = dose if it differs, or a comment. Potency means the concentration at half of the fitted maximal effect.
SMILES,Pf Dd2 inh
CC(O)c1cc2n(n1)CCN(CCS(=O)(=O)c1ccccc1)C2 (stereo not drawn),-8%
COCc1ccc(C(=O)N2CCCN(C)C3(CCN(C)CC3)C2)o1,-14%
COc1ccc(Nc2ncc(C(=O)N3CCN(c4ccc(OC)cc4)CC3)c3ccccc23)cc1,i
O=C(Cc1cccc(F)c1)NCc1nnc2c(-c3nc(C4CC4)no3)cccn12,i
Cc1cncc(C(=O)NC2CCN(c3ccc(=O)n(C)n3)CC2)c1,-8%
C=CCNC(=O)C(NC(=O)c1ccc(OC)cc1)C1CCN(C(=O)c2cccc(F)c2)CC1 (stereo not drawn),i
O=C(Cc1cccc(F)c1)NC1CCN(C(=O)N2CC3CC(C2)[C@H]2CCCC(=O)N2C3)CC1 (stereo partly drawn),14%
O=C(c1ccc(Br)o1)N1CC2CC(C1)[C@H]1CCCC(=O)N1C2 (stereo partly drawn),10%
COc1cc(CNc2ccc3[nH]c(=O)[nH]c3c2)cc(Cl)c1OCc1ccccc1F,-17%
c1cncc(-c2ccnc(NCC(c3cccnc3)N3CCCCC3)n2)c1 (stereo not drawn),-13%
CN(Cc1ccccc1)C(=O)c1ccc2c(c1)NC(C)(COc1cccnc1)CO2 (stereo not drawn),i
CN(Cc1ccccc1)C(=O)[C@@H]1Cc2nc[nH]c2CN1C(=O)CCC(=O)O,12%[44.1 µM]
COc1ccc(C(=O)N2CCC3(CC2)CC(Cc2nc(-c4ccccc4)no2)CCO3)cc1 (stereo not drawn),i
CCOCC(=O)N1CCC2(CC1)CN(C1CCC1)CC2COC (stereo not drawn),i
CCC1c2nccn2CCCN1C(=O)c1ccc2c(c1)OCO2 (stereo not drawn),-20%
Cc1cccc(Cn2nnc3c(=O)[nH]c(C4CCN(C(=O)c5ccccc5F)CC4)nc32)c1,-18%
O=C1NCCCCCCN(C(=O)COc2ccc(F)cc2)[C@H]2CCCC[C@@H]12,-18%
CN(Cc1ccc(F)cc1)c1ccc2ncc(Nc3ccnc(N4CCOCC4)c3)n2n1,4µM*
O=S(=O)(NCC1Cn2cccc2CN1Cc1cccnc1)c1ccc(F)cc1 (stereo not drawn),-15%
Cc1ncccc1C(=O)NCC12CCC=C1N(C)C(=O)CC2 (stereo not drawn),-14%
CC(C)NC(=O)N1CC[C@@H](CC(=O)O)[C@@H](CC2=NCCc3ccc(C(C)(C)C)cc32)C1,i
Cc1ccccc1CNC(=O)C1CCN(C(=O)N2CC3CC(C2)[C@H]2CCCC(=O)N2C3)CC1 (stereo partly drawn),i
COCCCNC(=O)c1ccc2c(c1)N(Cc1ccccc1F)C(=O)c1ccccc1S2=O (stereo not drawn),i
O=C1CC2(CCN([S+](=O)([O-])c3cccc(C(F)(F)F)c3)CC2)Oc2ccccc2N1,i
CC(C)N1CC[C@@H]2[C@H]1C(=O)NC[C@H](CCC(=O)NCc1cccs1)N2C,0%[44.1 µM]
SMILES,Pf Dd2 inh
Cc1noc(C)c1[S+](=O)([O-])N1CCC2(CC1)COc1ccccc1NC2=O,8.9µM*
CNC(=O)[C@@H]1CN(C(=O)c2c[nH]c3ccccc23)C[C@H]1C1CCN(C)CC1,7%
COC(=O)c1cccc(OCCn2ccnc2-c2nc[nH]c2C)c1,-7%
CCc1ccccc1NC(=O)N1CCC(Oc2ncccc2NC)C1 (stereo not drawn),i
O=C(NC1CCCN(c2cc(-c3ccccc3)[nH]n2)C1)c1ccc2c(c1)OCO2 (stereo not drawn),i
O=C(CCC1CCCC1)NC1CCc2nn(CC3CC3)c(=O)n2CC1 (stereo not drawn),i
CNc1cc(C2CC(NS(=O)(=O)c3ccc(Cl)s3)C2)nc(N)n1 (stereo not drawn),7.9µM*
Cc1noc(C)c1[S+](=O)([O-])N1CCc2nc(C(C)C)nc(-c3ccc(Cl)cc3)c2CC1,10%
CN1CCC(N2CCC(CN(Cc3ccncc3)C(=O)c3cnc[nH]3)CC2)CC1,-15%
O=C(c1ccccc1F)N1CCCN(c2nc3ncccc3o2)CC1,i
Cc1cn(C)c(CC(=O)N2CCN(c3cccc(Cl)c3)CC2)c1C(=O)O,2%
O=C1NCCCCCN(C(=O)NC2CCCCC2)[C@@H]2C[C@@H](C(=O)N3CCc4ccccc4C3)C[C@H]12,8.9µM*
COc1cccc(CN2CCC3(CCCO3)CCC2=O)c1 (stereo not drawn),-8%
COCc1cc(C)nc2sc3c(c12)NC(c1ccc(O)c(OC)c1)N(c1ccccc1)C3=O (stereo not drawn),-9%
CCN(CC)CCNC(=O)c1ccc2c(c1)N(S(C)(=O)=O)CC2,24%
O=S(=O)(N[C@@H]1C[C@H](Cn2cc(C3CC3)nn2)[C@@H](O)[C@H]1O)c1ccccc1,-25%[44.1 µM]
CCOC(=O)c1c(NC(=O)COc2ccc(Br)cc2)sc(C(C)=O)c1C,i
CC(C)c1ccc(NC(=O)CN2C(=O)C(c3ccccc3)=NC2(C)C)cc1,i
O=S1(=O)NCC2(CCN(Cc3ccoc3)CC2)Oc2ncccc21,-10%
O=C(O)c1ccc(-c2cccnc2)cc1,1%[44.1 µM]
Cc1cccn2c(CNC3CCC4(CCNCC4)CC3)cnc12,8%
COc1ccc(Cl)cc1NC(=O)c1c(NCc2cccnc2)sc2c1CCCC2,11µM*
O=C(NCCc1ccccc1)c1ccc(CSc2nc3ccncc3n2Cc2ccccc2F)cc1,7.1µM*
COc1ccc(-c2ccccc2NC(=O)C2CCCN(Cc3cccc(F)c3F)C2)cc1 (stereo not drawn),i
CCCCOc1ccc(-c2nn(-c3ccccc3)cc2C2NC(=O)NC(C)=C2C(=O)OC)cc1 (stereo not drawn),i
SMILES,Pf Dd2 inh
CCOc1ccccc1NC(=O)c1c(NCc2ccc(C)o2)sc2c1CCCCC2,13µM*
Cc1cccc(N2CCN(C(c3ccc(F)cc3)c3nnc(-c4ccccc4)o3)CC2)c1C (stereo not drawn),11µM*
COc1cc(OC)c(NC(=O)c2ccc3nc(C(C)C)oc3c2)cc1Cl,-12%
CC1CCC(NC(=O)c2cc3c(Cl)nc4ccccc4c3s2)CC1 (stereo not drawn),27%
CN(C)Cc1nnc(C2CCN(C(=O)Nc3cccc(C#N)c3)CC2)n1C,-8%
Cc1cc(NC(=O)N2CCCC(Cn3cnc4cccnc43)C2)ccc1Br (stereo not drawn),8.9µM*
CCc1ccccc1NC(=O)N1CCC2(CC1)C(=O)N(CC(=O)NC(C)C)CN2c1ccccc1,0%
CCOc1ccccc1CN1CCC[C@H]1C(=O)N1CCCCCCNC(=O)CC1,6.3µM*
O=C(O)C[C@@H]1CCN(C(=O)C2CCCC2)C[C@@H]1CCN(CCN1CCOCC1)c1ccccc1,-13%
CCN(CC)CCn1c(=N)n(CCOc2ccccc2Cl)c2ccccc21,4.5µM*
COc1ccc(NC(=O)CCCSc2nc(-c3ccco3)cc(C(F)(F)F)n2)c(OC)c1,i
COc1ccc(-c2ccc3c(n2)CN(C)C(=O)CO3)cc1,-28%[44.1 µM]
O=C1NCCCCCN(C(=O)NCc2ccccc2)[C@H]2CCCC[C@@H]12,0%
Cc1cccc(N2C(=O)C(CC(=O)Nc3cccc(F)c3)N(CCc3ccncc3)C2=O)c1 (stereo not drawn),-18%
COc1ccc(C2C=C(c3ccc(Cl)cc3)Nc3nc(-c4ccc(Cl)cc4)nn32)cc1 (stereo not drawn),0.1µM*
O=c1n(-c2ccncc2)nc2n1CCN(Cc1ccc(C(F)(F)F)cc1)C2,7.9µM*
CN(Cc1cccnc1)c1nc2c(c(=O)[nH]1)CCN(Cc1ccc3[nH]ccc3c1)CC2,40%[5.79 µM]

# Source: PubChem BioAssay (National Center for Advancing Translational Sciences (NCATS))
